# Where a name gives a salt, the structure may show the parent alone. ± gives the standard deviation of the averaged measurements.
# What was measured:
# [1] = tested on: Saccharomyces cerevisiae BY4741 SeMeCo community; experiment: z-score of prototroph abundance vs DMSO median; higher = larger share of this subpopulation than in DMSO controls; conditions: 10 µM; 24 h; SM minimal medium; subpopulation (auxotrophy): Prototroph
# In short: (§1)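 Automated confocal microscopy of paraformaldehyde-fixed cells was used to follow a Saccharomyces cerevisiae BY4741 community carrying four plasmids, each restoring one auxotrophy and encoding a distinct fluorescent protein. The community was pre-grown overnight to OD600 1.0, diluted to 0.3, and added at 70 µl to 384-well plates acoustically predosed with library drugs (10 µM final) for 24 h of growth in minimal SM medium. Single-auxotroph fluorescent strains set thresholds and autofluorescence correction, and each subpopulation's abundance was scored as a z-score against the vehicle-well median.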
# [2] = tested on: Saccharomyces cerevisiae BY4741 SeMeCo community; experiment: z-score of subpopulation abundance vs DMSO median, subpopulation auxotrophic for M; higher = larger share of this subpopulation than in DMSO controls; conditions: 10 µM; 24 h; SM minimal medium; subpopulation (auxotrophy): M
# In short: as §1
# [3] = tested on: Saccharomyces cerevisiae BY4741 SeMeCo community; experiment: z-score of subpopulation abundance vs DMSO median, subpopulation auxotrophic for L; higher = larger share of this subpopulation than in DMSO controls; conditions: 10 µM; 24 h; SM minimal medium; subpopulation (auxotrophy): L
# In short: as §1
# [4] = tested on: Saccharomyces cerevisiae BY4741 SeMeCo community; experiment: z-score of subpopulation abundance vs DMSO median, subpopulation auxotrophic for U; higher = larger share of this subpopulation than in DMSO controls; conditions: 10 µM; 24 h; SM minimal medium; subpopulation (auxotrophy): U
# In short: as §1
# [5] = tested on: Saccharomyces cerevisiae BY4741 SeMeCo community; experiment: z-score of subpopulation abundance vs DMSO median, subpopulation auxotrophic for H; higher = larger share of this subpopulation than in DMSO controls; conditions: 10 µM; 24 h; SM minimal medium; subpopulation (auxotrophy): H
# In short: as §1
# [6] = tested on: Saccharomyces cerevisiae BY4741 SeMeCo community; experiment: z-score of subpopulation abundance vs DMSO median, subpopulation auxotrophic for LU; higher = larger share of this subpopulation than in DMSO controls; conditions: 10 µM; 24 h; SM minimal medium; subpopulation (auxotrophy): LU
# In short: as §1
# [7] = tested on: Saccharomyces cerevisiae BY4741 SeMeCo community; experiment: z-score of subpopulation abundance vs DMSO median, subpopulation auxotrophic for LM; higher = larger share of this subpopulation than in DMSO controls; conditions: 10 µM; 24 h; SM minimal medium; subpopulation (auxotrophy): LM
# In short: as §1
# [8] = tested on: Saccharomyces cerevisiae BY4741 SeMeCo community; experiment: z-score of subpopulation abundance vs DMSO median, subpopulation auxotrophic for HM; higher = larger share of this subpopulation than in DMSO controls; conditions: 10 µM; 24 h; SM minimal medium; subpopulation (auxotrophy): HM
# In short: as §1
# [9] = tested on: Saccharomyces cerevisiae BY4741 SeMeCo community; experiment: z-score of subpopulation abundance vs DMSO median, subpopulation auxotrophic for HU; higher = larger share of this subpopulation than in DMSO controls; conditions: 10 µM; 24 h; SM minimal medium; subpopulation (auxotrophy): HU
# In short: as §1
# [10] = tested on: Saccharomyces cerevisiae BY4741 SeMeCo community; experiment: z-score of subpopulation abundance vs DMSO median, subpopulation auxotrophic for HL; higher = larger share of this subpopulation than in DMSO controls; conditions: 10 µM; 24 h; SM minimal medium; subpopulation (auxotrophy): HL
# In short: as §1
# [11] = tested on: Saccharomyces cerevisiae BY4741 SeMeCo community; experiment: z-score of subpopulation abundance vs DMSO median, subpopulation auxotrophic for HLU; higher = larger share of this subpopulation than in DMSO controls; conditions: 10 µM; 24 h; SM minimal medium; subpopulation (auxotrophy): HLU
# In short: as §1
# [12] = tested on: Saccharomyces cerevisiae BY4741 SeMeCo community; experiment: z-score of subpopulation abundance vs DMSO median, subpopulation auxotrophic for HLM; higher = larger share of this subpopulation than in DMSO controls; conditions: 10 µM; 24 h; SM minimal medium; subpopulation (auxotrophy): HLM
# In short: as §1
# [13] = tested on: Saccharomyces cerevisiae BY4741 SeMeCo community; experiment: z-score of subpopulation abundance vs DMSO median, subpopulation auxotrophic for HUM; higher = larger share of this subpopulation than in DMSO controls; conditions: 10 µM; 24 h; SM minimal medium; subpopulation (auxotrophy): HUM
# In short: as §1
# [14] = tested on: Saccharomyces cerevisiae BY4741 SeMeCo community; experiment: z-score of subpopulation abundance vs DMSO median, subpopulation auxotrophic for LUM; higher = larger share of this subpopulation than in DMSO controls; conditions: 10 µM; 24 h; SM minimal medium; subpopulation (auxotrophy): LUM
# In short: as §1
# [15] = tested on: Saccharomyces cerevisiae BY4741 SeMeCo community; experiment: z-score of subpopulation abundance vs DMSO median, subpopulation auxotrophic for HLUM; higher = larger share of this subpopulation than in DMSO controls; conditions: 10 µM; 24 h; SM minimal medium; subpopulation (auxotrophy): HLUM
# In short: as §1
# [16] = tested on: Saccharomyces cerevisiae BY4741 SeMeCo community; experiment: mean cell size (pixel area) (pixels); higher = larger cells; conditions: 10 µM; 24 h; SM minimal medium
# In short: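 Drug was acoustically predosed into 384-well plates to a final 10 µM in SM medium, and each well received 70 µl of Saccharomyces cerevisiae BY4741 diluted to OD600 = 0.3 from an overnight preculture at OD600 = 1.0. This four-plasmid fluorescent community carries one fluorescent marker per plasmid, and each plasmid complements one auxotrophy. After 24 h, the cells were fixed with paraformaldehyde and imaged by automated confocal microscopy, and Harmony analysis yielded mean cell pixel area per well. Each value is averaged over 3 replicates. Same SeMeCo high-content imaging drug screen: Selleck FDA-approved drugs at 10 µM, 24 h in SM medium, 384-well plates, 3 replicates.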
# [17] = tested on: Saccharomyces cerevisiae BY4741 SeMeCo community; experiment: z-score of subpopulation abundance vs DMSO median, subpopulation auxotrophic for UM; higher = larger share of this subpopulation than in DMSO controls; conditions: 10 µM; 24 h; SM minimal medium; subpopulation (auxotrophy): UM
# In short: as §1
Compound,z-score of prototroph abundance [1],z-score of subpopulation abundance [2],z-score of subpopulation abundance [3],z-score of subpopulation abundance [4],z-score of subpopulation abundance [5],z-score of subpopulation abundance [6],z-score of subpopulation abundance [7],z-score of subpopulation abundance [8],z-score of subpopulation abundance [9],z-score of subpopulation abundance [10],z-score of subpopulation abundance [11],z-score of subpopulation abundance [12],z-score of subpopulation abundance [13],z-score of subpopulation abundance [14],z-score of subpopulation abundance [15],mean cell size [16],z-score of subpopulation abundance [17]
C=C[C@H]1CN2CC[C@H]1C[C@H]2[C@H](O)c1ccnc2ccc(OC)cc12 [Quinine HCl Dihydrate],-0.12,0.59,-0.67,0.16,0.07,-0.08,-0.52,-0.08,0.2,-0.28,-0.42,0.48,0.21,0.52,0.6,–,–
NNc1nncc2ccccc12 [Hydralazine HCl],–,-0.11,-0.91,0.89,-1.09,-0.18,–,–,0.18,-0.59,-0.68,0.17,-0.64,-0.97,-0.64,11.8 ± 0.14,0.37
Cc1cccc(C#Cc2ccccc2)n1,0.53,-0.25,0.06,–,0.06,0.12,-0.31,-0.61,-0.18,-0.06,-0.17,-0.43,-0.32,-0.34,-0.82,–,-0.28
CCC1(c2ccccc2)C(=O)NCNC1=O [Primidone],0.08,0.8,-0.17,-0.16,-0.52,-0.48,-0.37,0.36,–,-0.36,-0.29,0.29,0.42,–,0.15,–,0.54
NC(CO)(CO)CO [Trometamol],-0.35,0.08,0.58,0.6,-0.42,0.36,-0.62,-0.48,0.55,0,-0.13,-0.69,-0.08,–,-0.35,–,0.88
O=C(O)c1cn(-c2ccc(F)cc2)c2cc(N3CCNCC3)c(F)cc2c1=O [Sarafloxacin HCl],0.01,-0.64,-0.74,0.41,-0.42,-0.05,0.08,–,0.4,-0.42,-0.35,-0.84,0.61,0.54,-0.29,–,0.84
O=C([O-])CC(O)(CC(=O)[O-])C(=O)[O-].O=C([O-])CC(O)(CC(=O)[O-])C(=O)[O-].[Bi+3].[K+].[K+].[K+].[K+].[K+] [Bismuth Subcitrate Potassium],0.38,-3.84,2.37,-0.49,3.24,1.34,–,-1.66,2.94,4.34,3,1.76,-1.79,0.14,0.65,–,-2.69
